ChEMBL document CHEMBL3988442, “University of Dundee, Small-Polar-MMV Screening Library” (2021)
Screen size: about 48,000 compounds; about 13,000 (27%) showed an effect of 50% or more. This is one part of the list.

Test system: Wolbachia pipientis
Test: Anti-Wolbachia Cell-Based Screen
Type: functional
Set-up: scale not given: in the data most compounds retested in dose-response had high values
Settings: 5 µM

Structure (SMILES)	Percent Effect [%]
CNC(=O)[C@@H](c1ccccc1F)N1CCC[C@H]1C(=O)NC1CCCC1.Cl	0.555
O=C(C1CCC1)N1CCN(Cc2ccsc2)[C@H]2CS(=O)(=O)C[C@H]21	-4.22
CN(C)[C@@H]1CCN(S(=O)(=O)C2CC2)[C@H]1Cc1ccccc1.O=C(O)C(F)(F)F	106
CCc1ocnc1C(=O)Nc1ccc2ccn(CCN(C)C)c2c1	-13.13
O=C([C@H]1C[C@H]2OCC[C@H]2N(C(=O)c2ccnnc2)C1)N1CCCCO1	-6.312
COc1ncccc1C(=O)N1CCn2c(COCC3CC3)cnc2C1C (configuration not stated)	-2.491
CC(C)(C)C(O)CN1CCN(CC(=O)NC2CCOCC2)CC1 (configuration not stated)	4.367
COc1ncnc2c1CCN(C(=O)NCc1cccc(F)c1)CC2	-12.16
Cc1cnn(CCC(=O)N2CCCN(c3ccccc3C#N)CC2)c1	106.5
Cc1n[nH]c(C)c1C1COCCN1C(=O)Cc1cccc(F)c1 (configuration not stated)	-5.544
O=C(CCCNCc1ccc(Cl)c2cccnc12)NC1CC1	-3.748
CCNC(=O)N1C[C@@H]2OCC(=O)N(Cc3cccnc3)[C@@H]2C1	-2.175
O=C(N1CCCC1)N1CCN(c2ccc(Cl)nn2)C(=O)C1	104
O=S1(=O)CCC(S(=O)(=O)c2cccc(S(=O)(=O)N3CCCCCC3)c2)C1 (configuration not stated)	99.56
Cc1cccc(CN2Cc3[nH]nc(COCCO)c3C2)n1.O=C(O)C(F)(F)F	-6.746
CN(CCN1CCN(c2ccccc2)CC1)C(=O)Nc1ccccn1	-17.55
Cc1ccc(CN2CCc3c(C(=O)N(C)C)nn(C)c3C2)s1.O=C(O)C(F)(F)F	-3.635
Cc1nc(CN2CCCN(C(=O)CCc3ccco3)CC2)cs1	136.5
CN1[C@H]2CC[C@@H]1CN(C(=O)c1ccc(-c3ccccc3)[nH]1)CC2	114.3
N#Cc1cccc(C(=O)Nc2ccc([C@@H](O)[C@H]3COCC(=O)N3)cc2)c1	-8.801
Nc1cc2c(nn1)CCN(C(=O)c1csc(-c3ccco3)n1)C2	-0.9791
COCCCNC(=O)Cc1nc(-c2ccncc2)n[nH]1	100.9
COC1COC2(CCN(C(=O)c3cnc(C)cn3)CC2)C1 (configuration not stated)	14.55
CCN1Cc2c(C(=O)NC(C)C(C)C)ncn2-c2ccccc2S1(=O)=O (configuration not stated)	6.168
CNc1cc(C)nc(NC2CCCN(C3Cc4ccccc4C3)C2)n1 (configuration not stated)	9.514
Cc1ccsc1CN1CC[C@H]2O[C@H](C(=O)N3CCCO3)CC[C@H]21	-0.787

Structure (SMILES)	Percent Effect [%]
Cc1[nH]c2ccccc2c1CCNc1ncnc2c1CCNCC2	-9.659
O=C(CCc1cccs1)N1CCCC1c1noc(C2CC2)n1 (configuration not stated)	100.7
COc1ccc(NC(=O)C(c2ccc(OC)cc2)N2CCOCC2)cc1 (configuration not stated)	109.2
COCC(=O)Nc1cnc(N2CCCC2)nc1	-4.633
CN(Cc1ccc(-n2cccn2)cc1)Cc1ncc[nH]1	-13.82
COCc1ccc(C(=O)N2CCc3c(ncnc3N3CCOCC3)C2)o1	-21.39
CCN1CC[C@]2(CN(Cc3nccs3)C[C@H]2c2ccccc2)C1=O.O=C(O)C(F)(F)F	-7.222
CCCS(=O)(=O)N1C[C@@H]2CN(Cc3ccco3)CCO[C@@H]2C1.O=C(O)C(F)(F)F	4.107
O=C(NCCc1nc2ccccc2s1)c1coc(CN2CCOCC2)c1	-17.38
O[C@@]1(CNCCOc2ccccc2)CCCN2CCCC[C@@H]21	-8.201
CCn1cc2c(n1)CN(Cc1cnn(C)c1)CC2COCC1CC1.O=C(O)C(F)(F)F (configuration not stated)	12.58
Cc1cc(CN(C)C(=O)c2ccc(F)cc2F)no1	11.87
Cc1cc(CN2CCC(c3cc(Cc4ccccc4)n[nH]3)CC2)[nH]n1	25.91
CC(C)c1nnc(CNc2ccc(SC(F)(F)F)cc2)o1	-0.02401
COCCNS(=O)(=O)c1cccc2c1CN(C(=O)c1cc(C)on1)CC2	-0.4963
CO[C@H]1CN(c2ccccc2)S(=O)(=O)[C@@]12CCN(Cc1ccccc1)C2	88.28
Cn1ncc2c1CN(Cc1cccnc1)CC2COCC1CC1.O=C(O)C(F)(F)F.O=C(O)C(F)(F)F.O=C(O)C(F)(F)F (configuration not stated)	2.893
COC(=O)CN(C(=O)c1ccco1)c1cccc(F)c1	6.947
Cc1nnc(C2Cc3ccccc3CN2Cc2c(C)noc2C)o1 (configuration not stated)	100.9
Cc1ccc(S(=O)(=O)N2CCn3nc(C)nc3C2)c(Cl)c1	0.9769
COc1ccc(Cl)cc1NCCC(=O)NCCNc1cnccn1	93.92
CCC[C@H]1CN(Cc2cscn2)C[C@@H]1NC(=O)C1(COC)CCC1	6.083
Cc1cc(-c2ccc(=O)n(C3CCN(S(C)(=O)=O)CC3)n2)c(C)o1	123.5
CC(=O)N1N=C(c2ccccc2)OC1C(=O)NCCc1ccc(C)cc1 (configuration not stated)	114.7
COCCN1C[C@@H]2CN(Cc3ccoc3)CCC[C@]2(C(=O)O)C1.O=C(O)C(F)(F)F.O=C(O)C(F)(F)F	-3.751
Cc1n[nH]c(C2CN(C(=O)c3ccnc(C4CC4)n3)CCO2)n1 (configuration not stated)	-13.72

Structure (SMILES)	Percent Effect [%]
COc1ccc(-c2noc([C@@H]3C[C@@H](O)CN3C3CCCCC3)n2)cc1	-13.77
Cc1n[nH]c(C)c1NC(=O)CN1CCCC1c1noc(C2CC2)n1 (configuration not stated)	90.47
COc1cccc2c1OCC(C(=O)N1CCSCC1)C2 (configuration not stated)	-0.8492
c1cnn(C2CN(c3nc(-c4ccncc4)nc4c3CCC4)C2)c1	-0.2642
CCC1CN(c2cnn(-c3ccccc3)c(=O)c2Cl)CCO1 (configuration not stated)	4.552
Cc1ccccc1-n1cc(-c2ccnc(N3CCCC(O)C3)n2)cn1 (configuration not stated)	107.7
O=C(COCc1ccccc1)N1CCN(Cc2ccccc2F)C(=O)C1	-37.48
Cc1ccccc1Oc1ncccc1CNC(=O)Cn1cccnc1=O	-3.943
CC(C)Nc1cc(N2CCC(n3cc(C4CC4)nn3)CC2)ncn1	77.15
O=C(O)c1cc(-c2ccncc2)cc(S(=O)(=O)N2CCSCC2)c1	-4.815
Cc1cccnc1NC(=O)C1CCCN1Cc1ccccc1 (configuration not stated)	28.43
CCOc1cccc(C(=O)NCCC(=O)NCc2ccncc2)c1	103.5
CCN(CC)C(=O)Cn1cc(C(=O)NCCc2scnc2C)nn1	5.922
CCOCC(O)CN1CCN(C(=O)c2cc(C)ccc2F)CC1 (configuration not stated)	114.4
O=C(CC(F)(F)F)N1CCc2[nH]nc(-c3ccc4c(c3)OCO4)c2C1	-1.74
COCc1nc(-c2ccc(S(=O)(=O)N3CCCC3)cc2)cs1	-8.912
CCc1nccn1C1CCCN(C(=O)c2csc(C3CC3)n2)C1 (configuration not stated)	96.06
O=C(c1ccc(F)cc1)N(CCCO)S(=O)(=O)c1cccs1	17.63
CC(C)c1nccn1C(C)C(=O)NC1Cc2ccccc2C1 (configuration not stated)	10.2
CC(=O)N1CCN(C(=O)NCCCN(C)S(C)(=O)=O)CC1	-13.58
O=c1[nH]c(=O)n(CC(O)c2ccc(F)cc2F)cc1Cl (configuration not stated)	-0.7239
CC(C)(C)CN1CCC(c2nccnc2Nc2cnccn2)CC1	104.1
Cc1nn(C)c2c(NCc3cccnc3)nc(C3CC3)nc12	-0.9652
Cc1cc(C(=O)N2CCc3nnc(N)cc3C2)c(C)n1-c1cccnc1	-7.22
Cc1cc(NC(N)=O)ccc1OCC(F)(F)F	6.991
COc1ccc(C2CC(=O)NCc3nc4ccccn4c32)cn1 (configuration not stated)	-7.087

Structure (SMILES)	Percent Effect [%]
O=C1CCc2cc(S(=O)(=O)NCc3cc4n(n3)CCCNC4)ccc2N1	-2.764
O=C(c1cccnc1)N1CC(S(=O)(=O)c2ccc(Cl)cc2)C1	139.6
O=C(Cc1ccccc1O)NC1CCCN(c2ccccc2F)C1=O (configuration not stated)	90.3
O=C1NCCN(CC2CCCCC2)C1CC(=O)N1CCc2n[nH]cc2C1 (configuration not stated)	-15.6
Cc1ccc(S(=O)(=O)NC[C@H]2OC[C@@H](NCc3ccccn3)[C@@H]2O)cc1	0.9418
Cc1cc2occ(CC(=O)N3CCC4(CCCN(C)C4=O)C3)c2cc1Cl (configuration not stated)	-29.71
CC1(COc2ccccc2)NCCc2[nH]cnc21 (configuration not stated)	7.349
CCN(Cc1cccc(NC(=O)COC)c1)C(C)=O	-0.3601
CC(C)c1ncc2c(n1)CN(Cc1nc(-c3ccoc3)no1)CC2	-5.396
N#Cc1ccnc(N2CCC(c3nccn3Cc3cscn3)CC2)c1	9.295
N#Cc1ccc(N2CCN(c3cnccn3)CC2)c(C(F)(F)F)c1	-6.859
CC(C)(C)c1nc(CN(Cc2cccs2)C2CCS(=O)(=O)C2)cs1 (configuration not stated)	26.63
CC(C)(C)c1cc2ncn(CCCN3CCCCC3CO)c(=O)c2s1 (configuration not stated)	91.32
CCn1cnnc1CCNC(=O)CCNC(=O)c1ccccc1F	3.625
Cc1ccc2oc(CN3CCn4nc(CCC(=O)O)cc4C3)c(C)c2c1	5.001
CNC(=O)c1[nH]nc2c1CN(c1cc(C3CCCNC3)nc(C)n1)CC2 (configuration not stated)	-2.336
CC(=O)N1C[C@H]2CN(CC3CC3)C(=O)[C@H]2C1	-8.606
Cn1cc(CN2CC[C@@H](NS(C)(=O)=O)[C@@H]2Cc2cccnc2)cn1.O=C(O)C(F)(F)F.O=C(O)C(F)(F)F	0.0713
CCCC(C)N(C)Cc1nnc(-c2ccco2)o1 (configuration not stated)	-4.256
c1cc(-c2nccn2CCc2nc3c(s2)CCC3)ccn1	7.441
COc1ccc(OCc2cc(C(=O)N3CC=CC3)n[nH]2)c(Cl)c1	6.358
CCCNc1ncc(-c2cc(C3CC3)nc(N)c2C#N)cn1	97.87
Cc1nc(-c2ccccc2)n(CC(=O)NC2CCCCC2)n1	105.1
O=C(NCC1CC1)C1=NOC2(CCN(Cc3ccc(Cl)c(F)c3)C2)C1 (configuration not stated)	0.8389
